Source: ChEMBL document CHEMBL1157539, “Thousands of chemical starting points for antimalarial lead identification” (Nature, 2010)

Tests used:
Format in all cases: functional
Plasmodium falciparum [1] = assay: GSK_TCMDC: Inhibition of Plasmodium falciparum 3D7 in whole red blood cells, using parasite LDH activity as an index of growth. Test compounds present at 2uM
Plasmodium falciparum [2] = assay: GSK_TCMDC: Inhibition of Plasmodium falciparum Dd2 in whole red blood cells, using parasite LDH activity as an index of growth. Test compounds present at 2uM
HepG2 = assay: GSK_TCMDC: Percent inhibition of human HepG2 cell line. Test compounds present at 10uM.

## COc1ccc(NC(=O)c2ccc(Br)c(C)c2)cc1N1CCN(CCCCc2ccccc2)CC1.O=C(O)C(=O)O
Plasmodium falciparum [1]
  Inhibition: 88%
Plasmodium falciparum [2]
  Inhibition: 17%
HepG2
  Inhibition: 29%

## Cl.O=c1cc(NCCCNCc2ccc(Cl)c(Cl)c2)[nH]c2cc(F)cc(F)c12
Plasmodium falciparum [1]
  Inhibition: 100%
Plasmodium falciparum [2]
  Inhibition: 94%
HepG2
  Inhibition: 11%

## N=C1NC(c2ccccc2)(c2ccccc2)C(=O)N1CC=Cc1ccccc1.O=C(O)C(F)(F)F
Plasmodium falciparum [1]
  Inhibition: 98%
Plasmodium falciparum [2]
  Inhibition: 70%
HepG2
  Inhibition: 23%

## COc1ccc2nccc([C@@H](O)CN3CCC(NCc4cc5ccccn5n4)CC3)c2c1.O=C(O)C(=O)O
Plasmodium falciparum [1]
  Inhibition: 99%
Plasmodium falciparum [2]
  Inhibition: 18%
HepG2
  Inhibition: 7%

## Cl.O=C(NCCCCN1CCC(c2ccc3ccccc3c2O)CC1)c1ccc(-c2ccc(Cl)cc2)cc1
Plasmodium falciparum [1]
  Inhibition: 100%
Plasmodium falciparum [2]
  Inhibition: 99%
HepG2
  Inhibition: 84%

## Cc1ccc(CNC(=O)[C@H](CCCN)Nc2nc(NCC3CCCCC3)ncc2C)cc1.O=C(O)C(F)(F)F
Plasmodium falciparum [1]
  Inhibition: 92%
Plasmodium falciparum [2]
  Inhibition: 5%
HepG2
  Inhibition: 1%

## Cc1cc(NCCc2ccccc2)nc(NC(=N)Nc2ccccc2Cl)n1
Plasmodium falciparum [1]
  Inhibition: 100%
Plasmodium falciparum [2]
  Inhibition: 7%
HepG2
  Inhibition: 20%

## Cc1cnc(NCC2CCCCC2)nc1N[C@@H](CC(C)C)C(=O)Nc1ccccc1.O=C(O)C(F)(F)F
Plasmodium falciparum [1]
  Inhibition: 96%
Plasmodium falciparum [2]
  Inhibition: 55%
HepG2
  Inhibition: 12%

## COc1cc2nc(NCCCOC(C)C)n3nc(-c4ccccc4)nc3c2cc1OC
Plasmodium falciparum [1]
  Inhibition: 94%
Plasmodium falciparum [2]
  Inhibition: 97%
HepG2
  Inhibition: 0%

## c1ccc(Oc2ccc(Nc3ccnc(Nc4cccc(CNCCCN5CCOCC5)c4)n3)cc2)cc1
Plasmodium falciparum [1]
  Inhibition: 100%
Plasmodium falciparum [2]
  Inhibition: 50%
HepG2
  Inhibition: 0%
